Experimental data: PubChem BioAssay (NCATS)
Inconclusive results are not listed. Activity calls are given as the source filed them. The call rests on the fitted dose curve; in most records, active means well fitted curve in the direction sought with a large enough effect; inconclusive means small, poorly fitted or top-dose-only effect, or another doubt; inactive means no such curve, though single readings can be large; an effect the other way counts as inactive or inconclusive.

Key:
[1] = Quantitative High-Throughput drug screen in 47 multiple myeloma cell lines against the NCATS MIPE library collection: JIM3_ECACC cell viability assay (AID 1918963; further: nearly all actives have a fitted effect of over 35% in size)
Procedure, shortened: (§1)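 Viability readout: CellTiter-Glo luminescence following 5 min room-temperature incubation with reagent. Prior exposure: 48 h, 37C, humidified 5% CO2, 500 cells per well.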

[2] = Quantitative High-Throughput drug screen in 47 multiple myeloma cell lines against the NCATS MIPE library collection: INA6_PLB cell viability assay (AID 1918965; further: nearly all actives have a fitted effect of over 55% in size)
Procedure, shortened: (§2)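 Approved and investigational drugs from MIPE 4.0 were added by pin tool to 500 cells per well. After 48 hours at 37C, ATP-based CellTiter-Glo luminescence indicated remaining viability.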

[3] = Quantitative High-Throughput drug screen in 47 multiple myeloma cell lines against the NCATS MIPE library collection: JJN3_DSMZ cell viability assay (AID 1918966; further: nearly all actives have a fitted effect of over 50% in size)
Procedure, shortened: (§3)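 We plated 500 myeloma cells per well, pinned in MIPE 4.0 compounds, and incubated for 48 hours at 37C. ATP was then quantified with CellTiter-Glo, with DMSO and media-only wells defining 100% and 0%.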

[4] = Quantitative High-Throughput drug screen in 47 multiple myeloma cell lines against the NCATS MIPE library collection: H1112_PLB cell viability assay (AID 1918967; further: nearly all actives have a fitted effect of over 30% in size)
Procedure, shortened: as §3

[5] = Quantitative High-Throughput drug screen in 47 multiple myeloma cell lines against the NCATS MIPE library collection: Karpas25_ECACC cell viability assay (AID 1918968; further: nearly all actives have a fitted effect of over 35% in size)
Procedure, shortened: as §3

[6] = Quantitative High-Throughput drug screen in 47 multiple myeloma cell lines against the NCATS MIPE library collection: KMS27_JCRB cell viability assay (AID 1918970); conditions: KMS27 myeloma cells, CellTiter-Glo ATP viability, 48 h; viability (% of DMSO): at 45.8 µM (top of the series); further: nearly all actives have a fitted effect of over 30% in size
Procedure, shortened: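 ATP-based viability (CellTiter-Glo luminescence) is measured in cells treated 48 h with approved and investigational drugs at 37 °C. Controls are DMSO-only wells for full viability and media-only wells for none.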

[7] = Quantitative High-Throughput drug screen in 47 multiple myeloma cell lines against the NCATS MIPE library collection: KMS12BM_JCRB cell viability assay (AID 1918971); further: nearly all actives have a fitted effect of over 35% in size
Procedure, shortened: as §2

[8] = Quantitative High-Throughput drug screen in 47 multiple myeloma cell lines against the NCATS MIPE library collection: MMM1_PLB cell viability assay (AID 1918976); further: nearly all actives have a fitted effect of over 35% in size
Procedure, shortened: (§4)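 MIPE 4.0 approved/investigational drugs; 500 cells/well; 48 h 37 °C humidified 5% CO2; CTG luminescence readout; DMSO = 100%, media = 0% viability.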

[9] = Quantitative High-Throughput drug screen in 47 multiple myeloma cell lines against the NCATS MIPE library collection: NCIH929_DSMZ cell viability assay (AID 1918978); further: nearly all actives have a fitted effect of over 35% in size
Procedure, shortened: as §4

[10] = Quantitative High-Throughput drug screen in 47 multiple myeloma cell lines against the NCATS MIPE library collection: MM1S_ATCC cell viability assay (AID 1918980); further: nearly all actives have a fitted effect of over 45% in size
Procedure, shortened: as §4

[11] = Quantitative High-Throughput drug screen in 47 multiple myeloma cell lines against the NCATS MIPE library collection: KMS12PE_JCRB cell viability assay (AID 1918972); further: nearly all actives have a fitted effect of over 30% in size
Procedure, shortened: as §2

[12] = Quantitative High-Throughput drug screen in 47 multiple myeloma cell lines against the NCATS MIPE library collection: KMS20_JCRB cell viability assay (AID 1918973); further: nearly all actives have a fitted effect of over 45% in size
Procedure, shortened: as §3

[13] = Quantitative High-Throughput drug screen in 47 multiple myeloma cell lines against the NCATS MIPE library collection: MOLP8_DSMZ cell viability assay (AID 1918977); further: nearly all actives have a fitted effect of over 45% in size
Procedure, shortened: as §4

[14] = Quantitative High-Throughput drug screen in 47 multiple myeloma cell lines against the NCATS MIPE library collection: OCIMY1_PLB cell viability assay (AID 1918979); further: nearly all actives have a fitted effect of over 35% in size
Procedure, shortened: as §4

[15] = Quantitative High-Throughput drug screen in 47 multiple myeloma cell lines against the NCATS MIPE library collection: KMS26_JCRB cell viability assay (AID 1918975); further: nearly all actives have a fitted effect of over 45% in size
Procedure, shortened: as §2

[16] = Quantitative High-Throughput drug screen in 47 multiple myeloma cell lines against the NCATS MIPE library collection: KHM11_PLB cell viability assay (AID 1918962); further: nearly all actives have a fitted effect of over 35% in size
Procedure, shortened: as §1

[17] = Quantitative High-Throughput drug screen in 47 multiple myeloma cell lines against the NCATS MIPE library collection: JIM1_ECACC cell viability assay (AID 1918964)
Procedure, shortened: as §3
Potency means the concentration at half of the fitted maximal effect.

SMILES | Potency [1] | Potency [2] | Potency [3] | Potency [4] | Potency [5] | Potency [6] | Potency [7] | Potency [8] | Potency [9] | Potency [10] | Potency [11] | Potency [12] | Potency [13] | Potency [14] | Potency [15] | Potency [16] | Potency [17]
O=c1[nH]c(=O)n([C@H]2C[C@@H](O)[C@@H](CO)O2)cc1C(F)(F)F | inactive | 1.87 µM (active) | inactive | 5.26 µM (active) | 10.5 µM (active) | 7.43 µM (active) | 8.33 µM (active) | 3.32 µM (active) | 10.5 µM (active) | 10.5 µM (active) | – | – | – | – | – | – | –
CCC(=C(c1ccc(O)cc1)c1ccc(OCCNC)cc1)c1ccccc1 | 20.9 µM (active) | 2.64 µM (active) | 18.7 µM (active) | 23.5 µM (active) | 18.7 µM (active) | – | 29.6 µM (active) | 20.9 µM (active) | 14.8 µM (active) | 20.9 µM (active) | 23.5 µM (active) | 5.9 µM (active) | 26.4 µM (active) | 23.5 µM (active) | – | – | –
CON(C)C(=O)N1N=C(c2cc(F)ccc2F)S[C@]1(CCCN)c1ccccc1 | inactive | inactive | – | inactive | – | 0.001 µM (active) | inactive | – | inactive | inactive | 0.001 µM (active) | – | inactive | inactive | inactive | – | –
COc1cc2c(cc1OC)CC(=O)N(CCCN(C)C[C@H]1Cc3cc(OC)c(OC)cc31)CC2 | inactive | inactive | – | 3.72 µM (active) | 4.69 µM (active) | – | – | 7.43 µM (active) | 0.332 µM (active) | 16.6 µM (active) | 20.9 µM (active) | – | – | – | – | – | –
C[C@]12CCC3=C4CCC(=O)C=C4CC[C@@H]3[C@H]1CC[C@@]2(O)CC#N | inactive | – | – | inactive | – | inactive | – | – | inactive | inactive | – | – | – | inactive | inactive | inactive | –
COc1cc([C@@H]2c3cc4c(cc3[C@@H](O[C@@H]3O[C@@H]5CO[C@@H](C)O[C@@H]5[C@H](O)[C@@H]3O)[C@H]3COC(=O)[C@H]23)OCO4)cc(OC)c1O | – | 0.332 µM (active) | inactive | – | – | – | 1.48 µM (active) | – | – | 0.264 µM (active) | – | – | inactive | inactive | – | inactive | –
CCNC(=O)c1noc(-c2cc(C(C)C)c(O)cc2O)c1-c1ccc(CN2CCOCC2)cc1 | 0.0743 µM (active) | 0.0833 µM (active) | – | – | – | inactive | – | – | 0.0418 µM (active) | 0.0332 µM (active) | – | 0.0209 µM (active) | – | – | – | 0.0833 µM (active) | –
C#C[C@]1(O)CC[C@H]2[C@H]3CCc4cc(OC)ccc4[C@H]3CC[C@@]21C | inactive | 16.6 µM (active) | – | inactive | – | – | 18.7 µM (active) | 18.7 µM (active) | – | 20.9 µM (active) | – | – | – | inactive | 2.64 µM (active) | 18.7 µM (active) | –
C[C@@]1(C(=O)Nc2ccc(F)nc2)CCCN1c1nc(Nc2cc(C3CC3)[nH]n2)c2cccn2n1 | 0.0148 µM (active) | 13.2 µM (active) | 0.105 µM (active) | – | 0.0332 µM (active) | 0.0526 µM (active) | 0.935 µM (active) | 0.0209 µM (active) | 0.0235 µM (active) | 0.0469 µM (active) | 0.166 µM (active) | 0.0743 µM (active) | – | – | 0.0066 µM (active) | – | –
CN1CCN(c2ncc(-c3cc(Cl)cc(Cl)c3Cl)c(N)n2)CC1 | inactive | 13.2 µM (active) | – | – | – | – | inactive | – | 23.5 µM (active) | 11.8 µM (active) | – | – | inactive | inactive | inactive | – | 23.5 µM (active)
CCOC(=O)c1c(CSc2ccccc2)n(C)c2cc(Br)c(O)c(CN(C)C)c12 | – | 16.6 µM (active) | 11.8 µM (active) | 6.62 µM (active) | – | 26.4 µM (active) | 18.7 µM (active) | 18.7 µM (active) | inactive | 20.9 µM (active) | – | – | 5.9 µM (active) | 16.6 µM (active) | 11.8 µM (active) | inactive | –
CN(C)c1ccccc1CN1CCCN(Cc2ccccc2N(C)C)C1c1ccncc1 | – | 23.5 µM (active) | – | – | 16.6 µM (active) | – | 16.6 µM (active) | 16.6 µM (active) | 14.8 µM (active) | – | – | – | 18.7 µM (active) | – | – | 3.32 µM (active) | –
CNC(=O)[C@H](Cc1ccccc1)NC(=O)[C@H](CC(C)C)[C@H](CSc1cccs1)C(=O)NO | – | – | 18.7 µM (active) | 20.9 µM (active) | 16.6 µM (active) | – | – | – | 9.35 µM (active) | 26.4 µM (active) | – | inactive | – | – | inactive | inactive | –
CO[C@H]1/C=C\O[C@@]2(C)Oc3c(C)c(O)c4c(O)c(c(C=NN5CCN(C6CCCC6)CC5)c(O)c4c3C2=O)NC(=O)C(C)=CC=C[C@H](C)[C@H](O)[C@@H](C)[C@@H](O)[C@@H](C)[C@H](OC(C)=O)[C@H]1C | – | – | 6.62 µM (active) | 1.18 µM (active) | 0.0235 µM (active) | – | 6.62 µM (active) | 5.26 µM (active) | 0.105 µM (active) | 0.296 µM (active) | – | – | – | 9.35 µM (active) | 20.9 µM (active) | 0.118 µM (active) | –
COc1cc2ncnc(Nc3cc(Br)c(O)c(Br)c3)c2cc1OC | 0.935 µM (active) | 0.148 µM (active) | – | 0.0418 µM (active) | – | – | 0.0019 µM (active) | – | inactive | 0.0026 µM (active) | 6.62 µM (active) | 0.0023 µM (active) | inactive | – | inactive | – | –
